Source: the supplement of paper PMC11732987, “Enantioselective OTUD7B fragment discovery through chemoproteomics screening and high-throughput optimisation” (Communications Chemistry, 2025)

Key:
Test in all cases: log2 ratio of Biotin-Ahx-Ub-VS probe labelling (fragment/DMSO); higher = less target engagement (more negative = stronger competition), active = hit call of the paper (q ≤ 0.05, log2 ratio ≤ -1)
Details in all cases: compound concentration: 200 uM; treatment time: 3 h
[1] = biological target: T1, ALG13 (UniProt Q9NP73)
T1 sequence (whole entry): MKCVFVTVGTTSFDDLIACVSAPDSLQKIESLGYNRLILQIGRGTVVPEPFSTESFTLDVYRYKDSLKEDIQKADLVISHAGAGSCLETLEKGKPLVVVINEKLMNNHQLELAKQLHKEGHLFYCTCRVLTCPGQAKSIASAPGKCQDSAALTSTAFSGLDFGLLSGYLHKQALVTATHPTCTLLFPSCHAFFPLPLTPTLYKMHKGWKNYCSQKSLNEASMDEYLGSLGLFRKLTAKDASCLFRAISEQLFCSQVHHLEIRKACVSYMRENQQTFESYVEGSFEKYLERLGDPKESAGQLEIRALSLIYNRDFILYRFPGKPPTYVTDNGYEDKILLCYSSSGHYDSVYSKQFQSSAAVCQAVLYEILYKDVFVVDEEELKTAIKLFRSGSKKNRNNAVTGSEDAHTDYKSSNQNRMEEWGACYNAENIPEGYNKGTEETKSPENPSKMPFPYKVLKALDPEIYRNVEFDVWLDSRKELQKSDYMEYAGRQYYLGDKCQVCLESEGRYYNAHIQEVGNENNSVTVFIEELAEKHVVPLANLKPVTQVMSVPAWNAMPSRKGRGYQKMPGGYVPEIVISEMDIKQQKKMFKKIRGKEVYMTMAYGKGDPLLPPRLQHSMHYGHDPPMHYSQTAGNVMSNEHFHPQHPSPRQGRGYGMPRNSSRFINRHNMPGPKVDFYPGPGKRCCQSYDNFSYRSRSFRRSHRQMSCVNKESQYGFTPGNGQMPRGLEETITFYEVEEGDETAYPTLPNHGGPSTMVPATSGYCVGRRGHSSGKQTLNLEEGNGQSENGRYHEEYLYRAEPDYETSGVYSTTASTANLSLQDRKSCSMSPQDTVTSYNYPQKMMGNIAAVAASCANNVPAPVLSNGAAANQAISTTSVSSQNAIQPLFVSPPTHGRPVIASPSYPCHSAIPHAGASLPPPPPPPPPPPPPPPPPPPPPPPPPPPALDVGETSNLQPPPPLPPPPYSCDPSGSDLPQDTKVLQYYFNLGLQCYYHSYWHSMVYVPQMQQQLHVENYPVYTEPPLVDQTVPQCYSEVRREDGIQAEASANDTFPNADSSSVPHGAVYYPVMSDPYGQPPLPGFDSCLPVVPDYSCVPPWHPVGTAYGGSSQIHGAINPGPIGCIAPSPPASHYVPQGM
Summary of the method: (§1)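 Fragment (200 µM) or vehicle was incubated for 3 h with triplicate HEK293T lysate samples of 495 µg, which were then treated with Biotin-Ahx-Ub-VS at 0.5 µM final for 1 h. Labelled DUBs were enriched on NeutrAvidin, digested with LysC and trypsin, and analysed by diaPASEF LC-MS/MS. Values are average log2 fragment/vehicle ratios from an unpaired t-test on global-median-normalised Spectronaut label-free quantities, using proteins with ≥2 unique peptides.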

[2] = biological target: ATXN3 (UniProt P54252)
Sequence of ATXN3 (P54252 whole entry): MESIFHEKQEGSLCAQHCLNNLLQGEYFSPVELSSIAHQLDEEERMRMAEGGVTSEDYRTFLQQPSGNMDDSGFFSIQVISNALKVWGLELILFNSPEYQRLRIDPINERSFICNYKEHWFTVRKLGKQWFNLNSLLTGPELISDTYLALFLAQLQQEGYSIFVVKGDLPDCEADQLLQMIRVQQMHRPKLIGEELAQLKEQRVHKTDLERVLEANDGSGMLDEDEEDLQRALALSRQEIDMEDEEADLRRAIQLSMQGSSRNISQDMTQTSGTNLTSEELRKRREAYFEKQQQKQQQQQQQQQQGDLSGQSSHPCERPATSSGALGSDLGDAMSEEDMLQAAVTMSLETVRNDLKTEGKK
Summary of the method: as §1

[3] = biological target: T2, BAP1 (UniProt Q92560)
T2 sequence (whole entry): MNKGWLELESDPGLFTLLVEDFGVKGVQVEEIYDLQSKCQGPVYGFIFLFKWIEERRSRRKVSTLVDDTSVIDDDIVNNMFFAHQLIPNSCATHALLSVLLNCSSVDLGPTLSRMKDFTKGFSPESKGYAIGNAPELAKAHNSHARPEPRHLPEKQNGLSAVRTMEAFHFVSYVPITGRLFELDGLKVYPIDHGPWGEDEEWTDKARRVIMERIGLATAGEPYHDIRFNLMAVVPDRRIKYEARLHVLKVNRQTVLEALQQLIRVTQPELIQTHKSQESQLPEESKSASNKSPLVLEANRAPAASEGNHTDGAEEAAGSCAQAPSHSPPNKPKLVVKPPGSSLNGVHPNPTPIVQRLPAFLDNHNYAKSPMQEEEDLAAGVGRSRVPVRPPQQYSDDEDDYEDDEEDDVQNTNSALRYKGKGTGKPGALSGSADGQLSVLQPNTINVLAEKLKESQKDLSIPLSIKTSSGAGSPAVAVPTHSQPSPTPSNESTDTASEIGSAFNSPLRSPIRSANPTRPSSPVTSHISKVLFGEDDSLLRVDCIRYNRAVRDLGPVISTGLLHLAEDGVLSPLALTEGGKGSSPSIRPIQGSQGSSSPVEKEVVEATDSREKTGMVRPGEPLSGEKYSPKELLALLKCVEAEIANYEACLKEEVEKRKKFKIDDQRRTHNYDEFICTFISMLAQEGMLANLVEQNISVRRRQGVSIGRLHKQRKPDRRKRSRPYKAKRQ
Summary of the method: as §1

[4] = biological target: EIF3F (UniProt O00303)
Sequence of EIF3F (O00303 whole entry): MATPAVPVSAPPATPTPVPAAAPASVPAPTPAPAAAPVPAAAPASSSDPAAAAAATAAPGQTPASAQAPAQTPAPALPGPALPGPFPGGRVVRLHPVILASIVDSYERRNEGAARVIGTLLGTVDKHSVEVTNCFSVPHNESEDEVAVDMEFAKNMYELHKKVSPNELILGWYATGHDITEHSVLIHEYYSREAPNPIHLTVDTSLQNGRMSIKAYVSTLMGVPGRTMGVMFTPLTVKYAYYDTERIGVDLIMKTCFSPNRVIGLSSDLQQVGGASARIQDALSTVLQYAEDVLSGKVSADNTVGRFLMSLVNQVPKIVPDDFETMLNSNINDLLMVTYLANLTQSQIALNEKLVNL
Summary of the method: as §1

[5] = biological target: EIF3H (UniProt O15372)
Sequence of EIF3H (O15372 whole entry): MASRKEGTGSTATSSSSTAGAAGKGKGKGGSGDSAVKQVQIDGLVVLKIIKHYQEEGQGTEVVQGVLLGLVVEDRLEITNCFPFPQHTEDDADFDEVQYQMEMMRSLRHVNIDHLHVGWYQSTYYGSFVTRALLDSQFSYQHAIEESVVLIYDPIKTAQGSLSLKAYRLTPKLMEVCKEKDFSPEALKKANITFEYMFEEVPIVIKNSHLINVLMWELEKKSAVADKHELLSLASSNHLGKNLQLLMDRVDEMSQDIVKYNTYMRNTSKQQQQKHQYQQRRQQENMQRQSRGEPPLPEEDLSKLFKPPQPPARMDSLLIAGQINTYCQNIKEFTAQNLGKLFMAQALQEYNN
Summary of the method: as §1

[6] = biological target: T3, FAM105A (UniProt Q9NUU6)
T3 sequence (whole entry): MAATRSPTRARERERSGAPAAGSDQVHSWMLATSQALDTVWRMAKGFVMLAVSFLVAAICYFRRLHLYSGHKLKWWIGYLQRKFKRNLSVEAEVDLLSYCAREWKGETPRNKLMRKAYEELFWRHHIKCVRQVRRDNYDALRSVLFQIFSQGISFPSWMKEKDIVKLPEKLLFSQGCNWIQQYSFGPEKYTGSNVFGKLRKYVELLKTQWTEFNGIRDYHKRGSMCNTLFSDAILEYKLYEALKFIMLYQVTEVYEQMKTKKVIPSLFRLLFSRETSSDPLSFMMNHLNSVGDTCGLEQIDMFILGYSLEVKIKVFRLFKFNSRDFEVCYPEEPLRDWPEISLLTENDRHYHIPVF
Summary of the method: as §1

[7] = biological target: OTUB1 (UniProt Q96FW1)
Sequence of OTUB1 (Q96FW1 whole entry): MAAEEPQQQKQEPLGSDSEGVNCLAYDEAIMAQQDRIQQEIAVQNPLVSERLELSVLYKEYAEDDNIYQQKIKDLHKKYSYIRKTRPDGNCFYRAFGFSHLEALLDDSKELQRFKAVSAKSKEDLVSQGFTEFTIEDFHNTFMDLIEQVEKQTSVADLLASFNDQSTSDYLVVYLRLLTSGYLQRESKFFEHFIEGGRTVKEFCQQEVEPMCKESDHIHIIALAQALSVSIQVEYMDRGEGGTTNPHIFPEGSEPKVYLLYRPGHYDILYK
Summary of the method: as §1

[8] = biological target: T4, OTUD4 (UniProt Q01804)
T4 sequence (whole entry): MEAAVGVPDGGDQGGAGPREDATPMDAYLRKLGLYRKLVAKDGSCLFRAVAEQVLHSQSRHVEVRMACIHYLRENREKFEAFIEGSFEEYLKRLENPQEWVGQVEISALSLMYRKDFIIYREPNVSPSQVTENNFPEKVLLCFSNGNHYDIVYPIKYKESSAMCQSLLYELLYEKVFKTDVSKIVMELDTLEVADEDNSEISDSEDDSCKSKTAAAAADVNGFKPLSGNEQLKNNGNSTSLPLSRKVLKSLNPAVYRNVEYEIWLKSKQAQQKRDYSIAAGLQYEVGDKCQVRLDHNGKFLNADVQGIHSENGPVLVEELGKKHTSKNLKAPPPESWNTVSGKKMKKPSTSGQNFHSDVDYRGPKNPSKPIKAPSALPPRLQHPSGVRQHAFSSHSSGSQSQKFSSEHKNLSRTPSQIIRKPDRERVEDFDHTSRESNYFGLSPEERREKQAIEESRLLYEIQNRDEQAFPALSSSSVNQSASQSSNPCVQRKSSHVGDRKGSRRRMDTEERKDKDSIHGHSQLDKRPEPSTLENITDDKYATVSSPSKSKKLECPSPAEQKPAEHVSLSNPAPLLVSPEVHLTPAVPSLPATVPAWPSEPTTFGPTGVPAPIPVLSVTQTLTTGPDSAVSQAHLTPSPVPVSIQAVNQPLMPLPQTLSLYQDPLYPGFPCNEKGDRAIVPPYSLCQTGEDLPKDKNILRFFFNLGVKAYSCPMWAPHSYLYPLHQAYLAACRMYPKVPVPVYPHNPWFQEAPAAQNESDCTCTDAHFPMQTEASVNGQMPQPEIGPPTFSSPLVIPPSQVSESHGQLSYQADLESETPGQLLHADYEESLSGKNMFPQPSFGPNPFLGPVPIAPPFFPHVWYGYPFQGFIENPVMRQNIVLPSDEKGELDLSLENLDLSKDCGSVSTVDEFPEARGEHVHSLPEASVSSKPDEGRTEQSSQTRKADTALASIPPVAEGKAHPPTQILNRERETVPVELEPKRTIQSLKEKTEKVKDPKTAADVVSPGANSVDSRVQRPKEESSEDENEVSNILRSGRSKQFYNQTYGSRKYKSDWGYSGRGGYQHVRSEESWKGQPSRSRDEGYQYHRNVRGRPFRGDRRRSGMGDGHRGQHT
Summary of the method: as §1

[9] = biological target: T5, OTUD5 (UniProt Q96G74)
T5 sequence (whole entry): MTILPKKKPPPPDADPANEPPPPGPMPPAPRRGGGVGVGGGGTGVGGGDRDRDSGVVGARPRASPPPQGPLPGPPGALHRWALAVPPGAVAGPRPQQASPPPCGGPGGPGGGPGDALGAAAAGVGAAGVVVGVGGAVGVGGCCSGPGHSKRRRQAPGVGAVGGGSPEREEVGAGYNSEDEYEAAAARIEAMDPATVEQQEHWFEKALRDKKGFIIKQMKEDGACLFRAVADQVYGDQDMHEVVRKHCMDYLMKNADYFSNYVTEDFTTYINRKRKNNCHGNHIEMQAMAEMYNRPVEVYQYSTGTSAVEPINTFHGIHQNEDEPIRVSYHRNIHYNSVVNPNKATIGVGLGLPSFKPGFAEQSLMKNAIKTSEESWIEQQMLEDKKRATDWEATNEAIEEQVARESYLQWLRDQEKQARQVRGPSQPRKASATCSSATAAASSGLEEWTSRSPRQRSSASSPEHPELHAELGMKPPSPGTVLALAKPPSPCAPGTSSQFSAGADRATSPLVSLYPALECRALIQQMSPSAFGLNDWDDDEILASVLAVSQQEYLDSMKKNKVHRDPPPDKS
Summary of the method: as §1

Measured: log2 ratio of Biotin-Ahx-Ub-VS probe labelling

Cc1ccc(CN(C)C(=O)CCl)o1
inactive: [1] 0.042 | [2] -0.103 | [3] -0.4 | [4] -0.0182 | [5] -0.047 | [6] 0.277 | [7] 0.103 | [8] 0.05 | [9] -0.308
